# Values joined by “and” are separate entries in the source; they are usually repeats but may differ in a detail not shown here. Identical values can stand only once. Records with an inconclusive call do not appear. A call without a number means that no potency is given here. Unmarked numbers belong to inactive results. Active and inactive are the calls of the source. The call rests on the fitted dose curve; in most records, active means well fitted curve in the direction sought with a large enough effect; inconclusive means small, poorly fitted or top-dose-only effect, or another doubt; inactive means no such curve, though single readings can be large; an effect the other way counts as inactive or inconclusive.
# What was measured:
# [1] = system: Zika virus NS2B-NS3 protease; test: Primary screen GU AMC qHTS for Zika virus inhibitors (AID 1347154); further: nearly all actives have a fitted effect of over 70% in size; further: potency means the concentration at half of the fitted maximal effect
# Summary of the method: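 Fluorogenic AMC-substrate cleavage by noncovalent NS2B-NS3 protease complex (25 nM, pH 8.0 Tris buffer with Tween 20) followed for 15 minutes at room temperature (~20% conversion). Percent inhibition from ex340/em450 signal change, fitted by 4-parameter Hill equation.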
# [2] = biological target: Furin (Homo sapiens) (UniProt P09958); test: Furin counterscreen qHTS for Zika virus inhibitors (AID 1347149); further: nearly all actives have a fitted effect of over 70% in size; further: potency means the concentration at half of the fitted maximal effect;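 on activity change, negative = inhibition: purified recombinant full-length human furin enzyme at 5 nM; fluorescence gain from furin cutting a BOC-RVRR-AMC peptide substrate over 15 min; top concentration of the series differs between compounds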
# Summary of the method: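 Counterscreen measures cleavage of 2 microM BOC-RVRR-AMC, below its ~15 microM Km, by 5 nM full-length human furin at pH 7.0 after a 15-min compound preincubation. Inhibition derives from the 15-min fluorescence increase at 37C.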
# [3] = system: Zika virus NS2B-NS3 protease (linked construct); test: Confirmatory screen NINDS AMC qHTS for Zika virus inhibitors (AID 1347152); further: nearly all actives have a fitted effect of over 70% in size; further: potency means the concentration at half of the fitted maximal effect;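 on activity change, negative = inhibition: AMC fluorescence gain from cleaved Bz-Nle-KRR-AMC substrate over 15 min; top concentration of the series differs between compounds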
# Summary of the method: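 Purified NS2B-NS3 protease with NS2B hydrophilic domain linked to NS3 protease domain by flexible linker, 1 nM final in 10 mM Tris-HCl pH 8.0, 0.01% Tween 20. Compounds preincubated 15 min, room temperature; Bz-Nle-KRR-AMC 10 microM (Km 18.3 µM); 15-min fluorescence change, 4-parameter Hill fit.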
# [4] = system: Zika virus NS2B-NS3 protease (unlinked complex); test: Confirmatory screen GU AMC qHTS for Zika virus inhibitors (AID 1347153); further: nearly all actives have a fitted effect of over 70% in size
# Summary of the method: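 Fluorescence change (ex 340/em 450 nm) over 15 min, ~20% substrate conversion, normalized to no-inhibitor and no-enzyme controls, then Hill-fitted. Unlinked protease at 25 nM; AMC peptide 10 µM.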
# [5] = Confirmatory screen NINDS Rhodamine qHTS for Zika virus inhibitors (AID 1347161); further: nearly all actives have a fitted effect of over 60% in size; further: potency means the concentration at half of the fitted maximal effect;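 on activity change, negative = inhibition: purified Zika NS2B-NS3 protease with linked NS2B cofactor domain and Rhodamine110 peptide substrate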
# Summary of the method: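 Rhodamine110-peptide cleavage (1.5 µM substrate) by 25 nM linked NS2B-NS3 enzyme at pH 8.0 (Tris, Tween 20), after 15 min RT preincubation with compounds; 15-min fluorescence change normalized to controls and Hill-fitted.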
# [6] = Vero cells viability qHTS for Zika virus inhibitors (AID 1347167)
# Summary of the method: (§1)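 Luminescent ATP readout (CellTiter Glo) after 30 min at 37 degrees C gives viability; cells in DMEM + 4% FBS were treated 24 to 48 hours with compound, following overnight attachment.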
# [7] = HepG2 cells viability qHTS for Zika virus inhibitors (AID 1347168); further: potency means the concentration at half of the fitted maximal effect
# Summary of the method: as §1
# [8] = Tertiary RLuc qRT-PCR qHTS assay for Zika virus inhibitors (AID 1347169); further: nearly all actives have a fitted effect of over 55% in size; further: potency means the concentration at half of the fitted maximal effect; on activity change, negative = inhibition: top concentration of the series differs between compounds
# Summary of the method: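 Vero cells (1,000 per well) plated overnight at 37 degrees C, treated with compound in DMSO, then infected with recombinant ZIKV-RLuc (Cambodian) at MOI 1-2 for 48-72 hrs. Live-cell Renilla luciferase substrate added; luminescence read after 1-1.5 hrs.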
# [9] = qHTS to identify inhibitors of the type 1 interferon - major histocompatibility complex class I in skeletal muscle: primary screen against the NCATS Pharmaceutical Collection (AID 1347407);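 further: luminescence of HiBiT knocked into endogenous HLA-B as interferon-induced MHC class I level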
# Summary of the method: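 Immortalized human myoblasts (C25cl48) with HiBiT knocked into endogenous HLA-B*08:01 were stimulated with 4 ng/ml IFN-beta and treated with compounds (8-point, 1:5, top 46 uM final) for 24 h at 37 C; HiBiT lytic luminescence read.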
# [10] = biological target: N-terminal Xaa-Pro-Lys N-methyltransferase 1 (Homo sapiens) (UniProt Q9BV86); test: qHTS Assay for Inhibitors of N-terminal methyltransferase 1 (NTMT1): LOPAC validation of the NTMT1 SAHH-coupled ThioGlo3 Assay (AID 1347143); further: potency means the concentration at half of the fitted maximal effect
# Summary of the method: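 NTMT1 125nM + cpds (various conc.), 1 min RT; add SAM 100uM/SAHH 10uM/ThioGlo3 15uM (addition mix). SAHH-coupled thiol detection, Ex340/Em450, t0 and 30 min RT; signal normalized to background. LOPAC 1280-cpd pilot.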
# [11] = biological target: Lysine-specific demethylase 5B (Homo sapiens) (UniProt Q9UGL1); test: Optimization screen for KDM5B Histone Demethylases FDH coupled qHTS against the LOPAC library (AID 1347166); conditions: KDM5B demethylation, FDH-coupled NADH fluorescence (FDH is formaldehyde dehydrogenase); at 57.5 µM (top of the series)
# Summary of the method: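 KDM5BDeltaAP (200nM final) in 50mM HEPES pH 7.5, 0.01% Tween-20 was preincubated with compound for 10 min at room temperature. A substrate mix of 12.5uM H3K4Me3, 25uM a-ketoglutarate, ascorbate, Fe2+, NAD+ and formaldehyde dehydrogenase was then added. NADH fluorescence (340/450 nm) was read initially and after 30 min.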
# [12] = qHTS of pediatric cancer cell lines to identify multiple opportunities for drug repurposing: Confirmatory screen for SK-N-SH cells (AID 1347129);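 further: cells exposed to compound for 48 h before viability read; nearly all actives have a fitted effect of over 60% in size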
# Summary of the method: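 Cells (500-1,000/well) rested 5 h, then received compounds for 48 h; metabolically active cells were measured by CellTiter-Glo luminescence. Final concentrations spanned up to 46 µM (MIPE, 11-point) or 0.59 nM-46 µM (NPC, 8-point) in primary screens, 11-point in follow-ups.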
# [13] = system: Zika virus NS2B-NS3 protease (linked); test: 384 well plate NINDS AMC confirmatory qHTS for Zika virus inhibitors (AID 1347163); conditions: Recombinant NS2B-NS3 protease, Ac-VKTGKR-AMC fluorescence; further: potency means the concentration at half of the fitted maximal effect; nearly all actives have a fitted effect of over 50% in size
# Summary of the method: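 Enzyme (5, 30 or 60 nM final) first met test compounds for ~15 min. The AMC-tagged peptide Ac-VKTGKR-AMC followed at 30 microM. Fluorescence was then recorded at 25 min and scaled against no-enzyme and no-inhibitor wells.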
# [14] = system: Zika virus NS2B-NS3 protease (linked construct); test: 384 well plate NINDS Rhodamine confirmatory qHTS for Zika virus inhibitors (AID 1347164); conditions: rhodamine-110 peptide substrate fluorescence;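 further: fluorescence from protease cleavage of Ac-LKRR-rhodamine 110 substrate; potency means the concentration at half of the fitted maximal effect; nearly all actives have a fitted effect of over 65% in size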
# Summary of the method: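 Linked protease at a final 5 nM, 30 nM or 60 nM was preincubated ~15 min with compounds, then given 10 microM Ac-LKRR-Rhodamine 110. Fluorescence (ex 485/em 538 nm) after 25 min in the dark at room temperature.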
# [15] = system: Zika virus NS2B-NS3 protease (unlinked); test: Optimization of GU AMC qHTS for Zika virus inhibitors: Unlinked NS2B-NS3 protease assay (AID 1347151); further: nearly all actives have a fitted effect of over 80% in size; further: potency means the concentration at half of the fitted maximal effect
# Summary of the method: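 Noncovalent complex of NS2B hydrophilic domain and NS3 protease domain, 25 nM final, in 10 mM Tris-HCl pH 8.0, 0.01% Tween 20. AMC fluorescence change over 15 min at room temperature was fitted to a 4-parameter Hill equation.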
# [16] = Confirmatory screen GU Rhodamine qHTS for Zika virus inhibitors qHTS (AID 1347157); further: nearly all actives have a fitted effect of over 70% in size
# Summary of the method: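 Percent inhibition came from the 15-min rise in Rhodamine110 fluorescence (1.5 microM substrate, ~15% conversion), normalized to no-inhibitor and no-enzyme wells and Hill-fitted. Unlinked protease, 25 nM, pH 8.0 Tris buffer; compounds up to 114 microM, 15-min preincubation.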
# [17] = qHTS to identify inhibitors of the type 1 interferon - major histocompatibility complex class I in skeletal muscle: primary screen against the NCATS LOPAC collection (AID 1347405);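 further: lytic HiBiT luminescence reporting HLA-B protein level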
# Summary of the method: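 IFN-beta-stimulated (4 ng/ml) HLA-B HiBiT knock-in myoblasts, compound-treated 24 hrs up to 46 uM final; signal via LgBiT complementation and furimazine luminescence.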
# Sequence of Lysine-specific demethylase 5B (Homo sapiens) (Q9UGL1 whole entry, looked up): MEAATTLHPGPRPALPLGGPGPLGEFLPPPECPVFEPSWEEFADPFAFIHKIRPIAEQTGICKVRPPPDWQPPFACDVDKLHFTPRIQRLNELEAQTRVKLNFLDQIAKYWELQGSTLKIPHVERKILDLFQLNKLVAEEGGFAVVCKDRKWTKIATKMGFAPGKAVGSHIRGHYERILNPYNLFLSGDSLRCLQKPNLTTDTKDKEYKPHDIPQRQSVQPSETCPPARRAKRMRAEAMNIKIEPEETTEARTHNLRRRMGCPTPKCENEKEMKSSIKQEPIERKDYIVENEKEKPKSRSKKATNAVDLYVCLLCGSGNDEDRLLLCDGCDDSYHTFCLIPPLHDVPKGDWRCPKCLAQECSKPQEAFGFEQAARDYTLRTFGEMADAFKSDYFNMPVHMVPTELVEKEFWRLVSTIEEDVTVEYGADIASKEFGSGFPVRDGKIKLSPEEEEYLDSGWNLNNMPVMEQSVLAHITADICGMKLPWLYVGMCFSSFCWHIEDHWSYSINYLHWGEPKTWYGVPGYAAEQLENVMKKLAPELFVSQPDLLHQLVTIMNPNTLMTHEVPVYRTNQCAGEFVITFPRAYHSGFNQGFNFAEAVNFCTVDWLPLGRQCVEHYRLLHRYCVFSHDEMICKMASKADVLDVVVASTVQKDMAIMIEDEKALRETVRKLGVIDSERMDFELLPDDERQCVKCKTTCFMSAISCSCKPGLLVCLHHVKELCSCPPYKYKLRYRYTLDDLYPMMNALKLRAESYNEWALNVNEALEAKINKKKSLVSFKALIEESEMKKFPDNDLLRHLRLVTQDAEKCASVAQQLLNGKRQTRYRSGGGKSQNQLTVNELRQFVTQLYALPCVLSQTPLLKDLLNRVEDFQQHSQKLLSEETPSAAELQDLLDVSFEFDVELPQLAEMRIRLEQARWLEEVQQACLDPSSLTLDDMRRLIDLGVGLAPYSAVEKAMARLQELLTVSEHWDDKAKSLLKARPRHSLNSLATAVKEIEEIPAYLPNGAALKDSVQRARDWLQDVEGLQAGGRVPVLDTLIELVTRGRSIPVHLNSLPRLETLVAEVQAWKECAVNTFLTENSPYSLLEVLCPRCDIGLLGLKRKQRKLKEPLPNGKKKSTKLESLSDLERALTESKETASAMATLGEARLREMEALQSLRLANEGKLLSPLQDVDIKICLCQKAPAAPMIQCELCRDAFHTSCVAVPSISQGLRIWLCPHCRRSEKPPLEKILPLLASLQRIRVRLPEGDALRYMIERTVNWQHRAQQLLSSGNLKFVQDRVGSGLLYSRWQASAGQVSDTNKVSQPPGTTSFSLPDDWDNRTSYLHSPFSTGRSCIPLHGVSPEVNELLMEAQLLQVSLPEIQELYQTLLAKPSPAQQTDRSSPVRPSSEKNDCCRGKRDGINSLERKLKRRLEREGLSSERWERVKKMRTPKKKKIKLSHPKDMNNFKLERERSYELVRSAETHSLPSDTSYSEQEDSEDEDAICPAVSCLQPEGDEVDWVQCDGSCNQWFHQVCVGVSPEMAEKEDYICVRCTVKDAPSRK
# Sequence of N-terminal Xaa-Pro-Lys N-methyltransferase 1 (Homo sapiens) (Q9BV86 whole entry, looked up): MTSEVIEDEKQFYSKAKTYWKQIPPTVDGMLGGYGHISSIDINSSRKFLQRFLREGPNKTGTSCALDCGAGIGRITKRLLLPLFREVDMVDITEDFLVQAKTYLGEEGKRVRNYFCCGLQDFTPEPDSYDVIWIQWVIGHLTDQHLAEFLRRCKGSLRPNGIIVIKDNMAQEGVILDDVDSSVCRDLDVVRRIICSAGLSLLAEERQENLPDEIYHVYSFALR
# Sequence of Furin (Homo sapiens) (P09958 whole entry, looked up): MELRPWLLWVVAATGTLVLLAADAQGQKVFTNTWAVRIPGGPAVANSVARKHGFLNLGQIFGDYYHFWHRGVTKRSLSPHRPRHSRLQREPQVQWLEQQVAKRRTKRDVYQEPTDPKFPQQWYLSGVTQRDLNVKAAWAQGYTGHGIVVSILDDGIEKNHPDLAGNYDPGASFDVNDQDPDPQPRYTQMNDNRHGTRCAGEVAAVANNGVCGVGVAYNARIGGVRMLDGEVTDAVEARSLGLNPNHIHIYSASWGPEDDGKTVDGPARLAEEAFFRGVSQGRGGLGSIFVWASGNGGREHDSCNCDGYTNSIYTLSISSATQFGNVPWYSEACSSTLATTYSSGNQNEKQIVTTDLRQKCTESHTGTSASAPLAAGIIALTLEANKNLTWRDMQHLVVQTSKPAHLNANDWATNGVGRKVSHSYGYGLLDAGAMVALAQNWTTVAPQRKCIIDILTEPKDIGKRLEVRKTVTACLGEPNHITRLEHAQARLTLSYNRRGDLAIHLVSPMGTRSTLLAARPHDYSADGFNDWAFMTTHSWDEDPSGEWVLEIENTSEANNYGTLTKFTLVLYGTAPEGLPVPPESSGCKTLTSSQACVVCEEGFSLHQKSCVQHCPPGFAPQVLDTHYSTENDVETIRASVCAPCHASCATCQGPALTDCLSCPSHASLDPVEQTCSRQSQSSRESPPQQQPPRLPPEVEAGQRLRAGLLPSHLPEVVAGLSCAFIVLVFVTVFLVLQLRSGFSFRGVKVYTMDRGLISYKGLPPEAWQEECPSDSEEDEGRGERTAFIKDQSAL
compound,measurement,setting,value
Cc1cc(NS(=O)(=O)c2ccc(N)cc2)no1,Potency,[1],inactive
O=C(O)CSCC(=O)NC1CCSC1=O (stereo unspecified),Potency,[1],inactive
CCCc1nc(C)c2c(=O)[nH]c(-c3cc(S(=O)(=O)N4CCN(CC)CC4)ccc3OCC)nn12,Potency,[2],inactive
same,Potency,[3],inactive
same,Potency,[4],inactive
same,Potency,[5],inactive
same,Potency,[6],inactive
same,Potency,[7],inactive
same,Potency,[8],inactive
same,Potency,[9],inactive
C[C@@H](NCCCc1cccc(C(F)(F)F)c1)c1cccc2ccccc12,Potency,[1],inactive
N[C@@H](Cc1ccc(O)c(O)c1)C(=O)O,Potency,[10],50.1 µM (active)
same,Potency,[1],27.1 µM (active)
same,"activity, negative = inhibition",[11],0.726%
CC(=O)CC(c1ccccc1)c1c(O)c2ccccc2oc1=O (stereo unspecified),Potency,[1],inactive
O=NN(CCCl)C(=O)NC1CCCCC1,Potency,[12],inactive
same,Potency,[1],inactive
same,Potency,[9],inactive
O=C(O)c1ccc(-n2nc(-c3ccccc3O)nc2-c2ccccc2O)cc1,Potency,[2],inactive
same,Potency,[3],inactive
same,Potency,[4],inactive
same,Potency,[1],inactive
same,Potency,[5],11 µM (active)
same,Potency,[13],112 µM (active)
same,Potency,[14],35.5 µM (active)
same,Potency,[6],inactive
same,Potency,[7],inactive
same,Potency,[8],13.1 µM (active)
same,Potency,[9],inactive
CC(=O)[C@H]1CC[C@H]2[C@@H]3CCC4=CC(=O)CC[C@]4(C)[C@H]3CC[C@]12C,Potency,[15],inactive
same,Potency,[1],inactive
same,"activity, negative = inhibition",[11],-4.17%
CC(C)(Sc1cc(C(C)(C)C)c(O)c(C(C)(C)C)c1)Sc1cc(C(C)(C)C)c(O)c(C(C)(C)C)c1,Potency,[2],inactive
same,Potency,[1],inactive
same,outcome,[16],inactive
same,Potency,[5],inactive
same,"activity change, negative = inhibition",[8],-19.1% [at 0.566 µM]
same,Potency,[9],inactive
CNNCc1ccc(C(=O)NC(C)C)cc1,Potency,[12],inactive
same,Potency,[1],inactive
same,Potency,[9],inactive
Cc1cccc(N(C)C(=S)Oc2ccc3ccccc3c2)c1,Potency,[12],inactive
same,Potency,[1],inactive
same,Potency,[9],inactive
CCOC(=O)[C@H](CCc1ccccc1)N[C@H]1CS[C@H](c2cccs2)CN(CC(=O)O)C1=O,Potency,[12],inactive
same,Potency,[1],inactive
same,Potency,[9],inactive
NC(=O)c1ccc2[nH]ccc2c1,Potency,[10],inactive
same,Potency,[1],inactive
same,"activity, negative = inhibition",[11],-16.4%
same,outcome,[17],inactive
CNC1CCCN(c2c(F)cc3c(=O)c(C(=O)O)cn(C4CC4)c3c2OC)C1 (stereo unspecified),Potency,[2],7.62 µM (active) and 24.1 µM (active)
same,Potency,[3],27.1 µM (active)
same,Potency,[4],inactive
same,Potency,[1],25.6 µM (active)
same,Potency,[5],inactive
same,Potency,[6],inactive
same,Potency,[7],inactive
same,Potency,[8],inactive
same,Potency,[9],inactive
CC1=C(C(=O)O)N2C(=O)[C@@H](NC(=O)C(N)c3ccccc3)[C@H]2SC1 (stereo partly specified),Potency,[10],inactive
same,Potency,[15],inactive
same,Potency,[1],inactive
same,"activity, negative = inhibition",[11],-17.9%
same,outcome,[17],inactive
O=C(O)C1CCCN(CCC=C(c2ccccc2)c2ccccc2)C1 (stereo unspecified),Potency,[10],inactive
same,Potency,[15],inactive
same,Potency,[1],inactive
same,"activity, negative = inhibition",[11],-3.3%
same,outcome,[17],inactive
OCc1ccc(-c2nn(Cc3ccccc3)c3ccccc23)o1,Potency,[10],28.2 µM (active)
same,Potency,[2],27.1 µM (active)
same,Potency,[15],23.8 µM (active)
same,Potency,[3],24.1 µM (active)
same,Potency,[4],24.1 µM (active)
same,Potency,[1],30.4 µM (active)
same,Potency,[6],inactive
same,Potency,[7],11.7 µM (active)
same,outcome,[17],inactive
O=S(=O)(O)CCS,Potency,[12],inactive
same,Potency,[1],inactive
same,Potency,[9],inactive
CCc1cc(C(N)=S)ccn1,Potency,[1],inactive
CCN(CC)CCn1c(=O)c(Cc2ccc(OC)cc2)nc2ccccc21,Potency,[15],inactive
same,Potency,[1],inactive
same,"activity, negative = inhibition",[11],-17%
same,outcome,[17],inactive
O=C(O)c1cn(C2CC2)c2cc(N3CCNCC3)c(F)cc2c1=O,Potency,[2],24.1 µM (active)
same,Potency,[3],24.1 µM (active)
same,Potency,[6],inactive
same,Potency,[7],inactive
same,Potency,[8],inactive
Cc1ccc(S(=O)(=O)N[C@@H](Cc2ccccc2)C(=O)CCl)cc1,Potency,[15],inactive
same,Potency,[1],inactive
CCN(CC)CC#CCOC(=O)C(O)(c1ccccc1)C1CCCCC1 (stereo unspecified),Potency,[15],inactive
same,Potency,[1],inactive
same,"activity, negative = inhibition",[11],-11%
same,outcome,[17],inactive
CCOC(=O)[C@H](CCc1ccccc1)N[C@H]1CCc2ccccc2N(CC(=O)O)C1=O,Potency,[1],inactive
O=C(N[C@H](CO)[C@H](O)c1ccc([N+](=O)[O-])cc1)C(Cl)Cl,Potency,[1],inactive
CC(C)C1CCC(C(=O)N[C@H](Cc2ccccc2)C(=O)O)CC1 (stereo partly specified),Potency,[1],inactive

# Source: PubChem BioAssay (NCATS)
